Source: PubChem BioAssay (Broad Institute)
Rows were chosen to be rich in hits. Some 1.1% of all compounds tested hit in one or more screens of this group.
FadD28 FP inh: M. tuberculosis FadD28 bisubstrate binding inhibition; inhibition, % at 12.5 µM; 0.22% of 360,000 active; FadD28 bisubstrate probe binding, fluorescence polarization; AID 588549; in the data active = inhibition above about 8.5%, passing the limit was not always enough
PrP 5UTR inh: suppresses PrP 5' UTR mRNA reporter expression | inhibition, % (test concentration not listed) | 0.35% of 340,000 active | cell-based PrP 5' UTR mRNA reporter, plate reader; in the data active = inhibition above about 52%; note: 0 = median of the neutral control wells
Mtb BioA inh: BioA (M. tuberculosis) enzyme inhibition. purified M. tuberculosis BioA enzyme, plate reader. inhibition, % at 9.99 µM. 0.096% of 360,000 active; in the data active = inhibition above about 40%
Yp Topo-I inh: inhibitors of Yersinia pestis topoisomerase I | AID 504884 | 0.064% of 360,000 active | Y. pestis Topo-I cleavage product accumulation, plate reader | activity, % at 10 µM; in the data active = activity above about 50%, passing the limit was not always enough
PfHsp40 yeast: restores yeast growth despite PfHsp40 toxicity; 0.68% of 340,000 active; S. cerevisiae expressing PfHsp40, growth rescue, ATP luminescence; growth rescue, % at 12.5 µM; in the data active = growth rescue above about 28%, passing the limit was not always enough;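 note: yeast W303a lacking pdr1 and pdr3 grown in galactose medium; growth measured after three days at 30 °C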
Starred values were filed as active, the others as inactive; x = not tested or not shown; ! = not active in a repeat.

SMILES	FadD28 FP inh	PrP 5UTR inh	Mtb BioA inh	Yp Topo-I inh	PfHsp40 yeast
CCC(C)C(=O)OC1CCC=C2C=CC(C)C(CCC3CC(O)CC(=O)O3)C21 (configuration not stated)	-0.4	-18.5	x	3.4	-0.7
CN(C)C(=O)c1ccc(-c2ccc([C@@H]3[C@@H](C#N)N(C(=O)C4CCC4)[C@H]3CO)cc2)cc1	x	x	-1.9	x	x
CC(=O)c1ccccc1NC(=O)COC(=O)c1ccccc1NC(=O)c1ccccc1	-4.6	-19.4	x	7.5	7.3
NS(=O)(=O)c1ccc(-c2ccc(/C=C3\NC(=S)NC3=O)o2)cc1	10.0*	-2.3	2.1	-2.9	-1.3
C[C@@H]1CN([C@@H](C)CO)C(=O)Cc2cc(NS(=O)(=O)c3ccccc3)ccc2O[C@H]1CN(C)Cc1ccccc1	x	x	2.5	x	x
CC(C)NC(=O)N(C)C[C@@H]1Oc2ncc(-c3cccc(C#N)c3)cc2C(=O)N([C@@H](C)CO)C[C@H]1C	x	x	-0.2	x	x
O=[N+]([O-])c1ccccc1S(=O)(=O)NC1CC2CCC1C2 (configuration not stated)	-2.7	-23.4	-1.1	-1.5	-0.6
O=P(c1ccccc1)(c1ccccc1)c1nc(-c2ccccc2)oc1N1CCOCC1	0.3	-2.3	0.8	57.7*	0.8
O=C(NCCSc1ccccc1)c1ccc(Br)cc1	-1.8	-88.9	x	6.2	15.8
Cc1cccc(NC(=O)C(=O)NNC(=O)c2ccc(C(C)(C)C)cc2)c1	-1.2	-20.9	-5.4	-6.5	-0.3
COc1ccc(-c2cc3nc4n(c(=O)c3s2)CCC4)cc1	-0.9	34.7	-0.9	0.9	3.5
CC(C)c1ccc(-c2nnn(CCC(=O)O)n2)cc1	-0.3	72.8*	-0.5	8.8	-0.2
Cc1cc(S(=O)(=O)c2ccc([N+](=O)[O-])cn2)ccc1Br	0.3	-17.1	x	3.3	2.5
CCC(C)c1ccc(O)c(NC(=S)NC(=O)c2cccnc2)c1 (configuration not stated)	0.1	-16.8	x	-4.2	53.6*
O=C([C@H]1[C@H](CO)[C@H]2Cn3c(cccc3=O)[C@H]2N1Cc1ccncc1)N1CCCCC1	x	x	-2.7	x	x
CCc1ccc([C@@H]2CC=C(C(=O)O)[C@H](c3ccc(Cl)cc3)N2S(=O)(=O)c2ccc(C)cc2)cc1	-16.1	-10.9	4.3	9.2	281.0*
COCCn1c(=S)[nH]c2sc3c(c2c1=O)CCC(C)C3 (configuration not stated)	11.5*	-20.4	1.8	-0.8	1.2
COc1ccc(CNC(=O)CSc2nc(-c3ccccc3)cc(-c3cccs3)c2C#N)cc1	-2.8	-45.4	-2.3	-3.1	1.6
Cc1ccc(S(=O)(=O)N2[C@@H](c3ccccc3)C(C(=O)O)=CC[C@H]2c2ccc(C(C)C)cc2)cc1	-7.3	-22.9	3.7	4.0	133.0*
Cc1ccc(C(=O)N/C(=C\c2ccc3c(c2)OCO3)C(=O)N2CCOCC2)cc1	-2.2	-27.3	11.8	8.6	-0.2
COc1cc(C=O)cc(OC)c1OS(=O)(=O)c1ccc(NC(C)=O)cc1	0.5	-23.3	0.3	0.4	0.2
O=S(OCCN1CCOCC1)C(c1ccccc1)c1ccccc1 (configuration not stated)	-2.8	-7.7	-0.4	1.7	109.4*
CCn1c(=O)c(C(=O)NNC(=O)c2ccccc2)c(O)c2ccccc21	-2.4	-11.4	-1.5	18.4	167.6*
O=[N+]([O-])c1cc(Br)ccc1NS(=O)(=O)c1ccccc1	-0.8	-5.7	0.5	2.7	64.8*
COc1ccccc1NC(=O)Cn1cnc2c(oc3nc4c(cc32)CCCC4)c1=O	25.1*	-21.8	0.2	24.0	0.1
SMILES	FadD28 FP inh	PrP 5UTR inh	Mtb BioA inh	Yp Topo-I inh	PfHsp40 yeast
CC(=O)Nc1ccc2c(c1)C(=O)N(C)[C@@H]1CC[C@H](CC(=O)NCCCN3CCOCC3)O[C@H]1CO2	x	x	-4.1	x	x
CCCCNc1c(-c2ccc(SC(C)CC)cc2)nc2ccccn12 (configuration not stated)	-0.2	-43.3	-0.7	40.6	209.2*
O=C(NC(=S)N1CCN(c2ccc(C(F)(F)F)cc2[N+](=O)[O-])CC1)c1cccs1	1.8	-10.0	4.5	-3.7	122.4*
O=C(C[C@H]1C[C@H]2c3cc(NC(=O)Nc4ccc(F)cc4)ccc3O[C@H]2[C@@H](CO)O1)NC1CCCCC1	x	x	-1.5	x	x
Fc1ccc(-c2nc(-c3cccs3)[nH]c2-c2ccc(F)cc2)cc1	-6.1	-76.8	-1.2	-23.9	128.6*
O=C(c1cccc(C(F)(F)F)c1)C1CCCN(Cc2ncc[nH]2)C1 (configuration not stated)	-2.2	-11.5	-2.0	-2.2	14.2
CC(C)C#Cc1cnc2c(c1)C(=O)N([C@@H](C)CO)C[C@H](C)[C@H](CN(C)S(=O)(=O)c1cn(C)cn1)O2	x	x	-2.2	x	x
CC1CCC2[C@@H](C)C(=O)OC3O[C@]4(C)CCC1C32OO4 (some centres not stated)	-4.6	-6.3	-0.1	2.8	110.4*
CCCS(=O)(=O)c1c(S(=O)(=O)CCC)c2c(C)cccn2c1C(=O)N/N=C/c1cc(O)cc(O)c1	-1.9	-4.5	3.1	-11.3	451.8*
c1ccc(-c2n[nH]c(-c3ccccc3)c2-c2nc3ccccc3[nH]2)cc1	-5.0	-25.7	0.4	5.5	30.0*
COc1cc(SC)ccc1C(=O)Nc1ccc(C)cc1	-4.4	-67.3	x	17.8	146.7*
CS(=O)(=O)N1c2cccc3cccc(c23)S1(=O)=O	0.3	-29.9	-2.0	-2.2	48.1*
CCCCCCCC/C=C\CCCCCCCC(=O)O	2.2	3.5	x	27.4	0.1
C/C=C/c1cnc2c(c1)C(=O)N([C@H](C)CO)C[C@H](C)[C@@H](CN(C)S(=O)(=O)c1cn(C)cn1)O2	x	x	-0.5	x	x
COC(=O)c1sc(NC(=S)NNC(=O)c2c(Br)c(C)nn2C)c(C(=O)OC)c1C	19.8*	-4.6	3.2	-2.4	0.1
CCOC(=O)CSc1nc2c(c(=O)n1-c1ccc(OCC)cc1)SCC2	-3.5	-15.1	1.4	-4.3	40.4*
CCOC(=O)c1c(NC(=O)CSc2nnc(CNc3ccc(F)cc3)o2)sc(C(C)=O)c1C	-2.7	-28.0	x	0.8	1.7
CSCCC1NC(=O)N(CC(=O)N2CCc3ccccc3C2)C1=O (configuration not stated)	-2.8	-6.9	0.5	2.5	49.9*
CC(C)CCNC(=S)Nc1ccc([N+](=O)[O-])cc1	-2.5	-25.5	5.1	-3.4	127.6*
C[C@H](CO)N1C[C@H](C)[C@H](CN(C)CC2CCOCC2)Oc2cc(-c3cccnc3)ccc2S1(=O)=O	x	x	0.1	x	x
Fc1ccc(-n2c(-c3cc(C4CC4)[nH]n3)n[nH]c2=S)cc1Cl	-1.8	-14.1	x	18.3	-1.8
Cc1c(NS(=O)(=O)c2ccc(Br)cc2)c(=O)n(-c2ccccc2)n1C	-2.2	-8.7	0.3	3.1	0.8
Cc1ccc(S(=O)(=O)N2[C@@H](c3ccc(Cl)cc3)C(C(=O)O)=CC[C@H]2c2ccc(C(C)C)cc2)cc1	-13.3	-1.4	8.9	5.5	5.8
COc1cc2ccccc2cc1C(=O)OCC(=O)N(CC(C)C)c1c(N)n(Cc2ccccc2)c(=O)[nH]c1=O	6.1	-20.7	-3.1	71.2*	1.2
Cc1ccccc1NC(=S)N/N=C/C(C)c1ccccc1 (configuration not stated)	-1.8	-7.2	-1.1	5.9	-1.5
O=c1ccc(-c2n[nH]c(=S)n2-c2ccc(F)c(Cl)c2)n[nH]1	-2.4	-3.3	0.3	1.7	52.0*
Cc1cccc(C)c1N=Nc1c(C)cc(O)cc1C	-1.3	-8.3	-1.5	-9.1	781.5*
